The test system of this assay is AmpC beta-lactamase (E. coli). Briefly: AmpC inhibition relative to DMSO; higher = more inhibition. The method, then:
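Aggregation counter-screen: inhibition of E. coli AmpC beta-lactamase (5 nM, nitrocefin substrate, 50 mM sodium phosphate pH 7.0, RT, 5 min) by KAT inhibitors at 4, 11, 33 and 100 uM, with or without 0.01% Triton X-100. Percent inhibition is relative to DMSO controls. Four technical replicates.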

Where [1] appears, read: 4 µM, detergent: 0.01% Triton X-100.
Setting [2] is: 11 µM, detergent: 0.01% Triton X-100.
[3] abbreviates: 33 µM, detergent: 0.01% Triton X-100.
Where [4] appears, read: 100 µM, detergent: 0.01% Triton X-100.
[5] abbreviates: 100 µM, detergent: no detergent.

Data on 3 compounds can be found in the supplement of paper PMC10011410.

± gives the standard deviation of the averaged measurements.

As to `O=C(/C(C(N1CC2=CC=CC=C2)=O)=C/C3=C(C)C=C(O)C=C3C)N(CC4=CC=CC=C4)C1=O`, the AmpC inhibition was 4.49 ± 6.9% under setting [1]; 2.08 ± 1.8% (4 µM, detergent: no detergent); 3.45 ± 13% under setting [2]; 29.6 ± 8.8% (11 µM, detergent: no detergent); 10.9 ± 3.2% under setting [3]; 65.9 ± 6.2% (33 µM, detergent: no detergent). Moreover, the AmpC inhibition stood at 14.8 ± 0.9% under setting [4] and 84.9 ± 8.3% under setting [5].

As to `Cc1cc2c(C(C)C)c(O)c(O)c(C=O)c2c(O)c1-c1c(C)cc2c(C(C)C)c(O)c(O)c(C=O)c2c1O`, the AmpC inhibition by setting is: under setting [1], -0.343 ± 1.1%; (4 µM, detergent: no detergent) 0.793 ± 12%; under setting [2], 4.76 ± 2.2%; (11 µM, detergent: no detergent) -3.81 ± 3.7%; under setting [3], -3 ± 5.7%; (33 µM, detergent: no detergent) -7.04 ± 18%. For the same compound, the AmpC inhibition reads like this: under setting [4], 6.4 ± 5.5%; under setting [5], 32.1 ± 2.7%.

`CC(=O)c1c(O)c(C)c(O)c(Cc2c(O)c3c(c(C(=O)C=Cc4ccccc4)c2O)OC(C)(C)C=C3)c1O`: the AmpC inhibition by setting is: under setting [1], 0.746 ± 2.2%; (4 µM, detergent: no detergent) 3.59 ± 4.4%; under setting [2], 5.76 ± 7.3%; (11 µM, detergent: no detergent) 41 ± 3.5%; under setting [3], -0.691 ± 4%; (33 µM, detergent: no detergent) 73.8 ± 1.6%. In addition, the AmpC inhibition was determined as 7.83 ± 5.4% under setting [4] and 82.1 ± 1.2% under setting [5].
